# Laboratory results from the supplement of paper PMC10037445.
# ± gives the standard deviation of the averaged measurements. Whole data set: some 2,900 compounds, median “NF-kB SEAP reporter activity, fold change vs agonist alone” near 0.99, cut for the highest 2% near 2.6. Only a selection was taken, and the highest values are over-represented in it overall.
# How the values were obtained:
# RAW-Dual [1] = test: NF-kB SEAP reporter activity, fold change vs agonist alone; cytotoxicity flag (confluency mask): not cytotoxic; higher = enhanced NF-kB activity
# How it was run: (§1)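 Library stock was pin-tooled at 50 nL into 384-well plates of RAW-Dual macrophages (50,000 cells/well, DMEM), followed 1 h later by a PRR agonist, and the cells were kept at 37 °C, 5% CO2. Supernatant collected after 20 hours was read for IRF by QuantiLuc luminescence and for NF-κB by QuantiBlue absorbance at 620 nm. Reporter activity is fold change over agonist-alone wells, and a well counted as cytotoxic when its IncuCyte confluency was below 70% of agonist controls in both mask sets.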
# RAW-Dual [2] = test: NF-kB SEAP reporter activity, fold change vs agonist alone; higher = enhanced NF-kB activity
# How it was run: as §1
# RAW-Dual [3] = test: NF-kB SEAP reporter activity, fold change vs agonist alone; cytotoxicity flag (confluency mask): cytotoxic (confluency <70% of control); higher = enhanced NF-kB activity
# How it was run: as §1
# [4] = agonist: ODN 1826 (TLR9) 0.5 ug/mL
# [5] = agonist: Pam2CSK4 (TLR2/6) 0.1 ug/mL
# [6] = agonist: Pam3CSK4 (TLR2/1) 0.1 ug/mL
# [7] = library stock concentration (final ~1000-fold dilution): 10 mM, cytotoxicity flag (confluency mask): not cytotoxic, agonist: Imiquimod (TLR7) […]
# [8] = library stock concentration (final ~1000-fold dilution): 10 mM, cytotoxicity flag (confluency mask): not cytotoxic, agonist: MPLA (TLR4) […]
# [9] = library stock concentration (final ~1000-fold dilution): 10 mM, cytotoxicity flag (confluency mask): cytotoxic (confluency <70% of control), agonist: Imiquimod (TLR7) […]
# [10] = library stock concentration (final ~1000-fold dilution): 10 mM, cytotoxicity flag (confluency mask): cytotoxic (confluency <70% of control), agonist: MPLA (TLR4) […]
smiles,measurement,setting,value
CC(=O)NC1C(NC(=N)N)C=C(C(=O)O)OC1C(O)C(O)CO (stereo not given) (library stock concentration (final ~1000-fold dilution): 10 mM water),NF-kB SEAP reporter activity,RAW-Dual [1]; agonist: LPS (TLR4) 0.1 ug/mL,1.37
same,NF-kB SEAP reporter activity,RAW-Dual [1]; [4],1.17
same,NF-kB SEAP reporter activity,RAW-Dual [1]; [5],1.19
same,NF-kB SEAP reporter activity,RAW-Dual [1]; [6],1.07
O=c1cc(-c2cccc3c2Sc2ccccc2S3)oc(N2CCOCC2)c1 (library stock concentration (final ~1000-fold dilution): 10 mM),NF-kB SEAP reporter activity,RAW-Dual [1]; agonist: LPS (TLR4) 0.1 ug/mL,2.66
same,NF-kB SEAP reporter activity,RAW-Dual [1]; [4],0.715
same,NF-kB SEAP reporter activity,RAW-Dual [1]; [5],0.748
same,NF-kB SEAP reporter activity,RAW-Dual [1]; [6],0.948
CC1CN(CC(=O)Nc2ccc3c(c2)Cc2cccc(-c4cc(=O)cc(N5CCOCC5)o4)c2S3)CC(C)O1 (stereo not given) (library stock concentration (final ~1000-fold dilution): 10 mM),NF-kB SEAP reporter activity,RAW-Dual [1]; agonist: LPS (TLR4) 0.1 ug/mL,5.33
same,NF-kB SEAP reporter activity,RAW-Dual [1]; [4],0.922
same,NF-kB SEAP reporter activity,RAW-Dual [1]; [5],1.36
same,NF-kB SEAP reporter activity,RAW-Dual [1]; [6],1.99
CC1CN(CC(=O)Nc2ccc3c(c2)Cc2cccc(-c4cc(=O)cc(N5CCOCC5)o4)c2S3)CC(C)O1 (stereo not given),NF-kB SEAP reporter activity,RAW-Dual [2]; [7],1.54
same,NF-kB SEAP reporter activity,RAW-Dual [2]; [8],2.82
O=c1cc(-c2cccc3c2Sc2ccccc2S3)oc(N2CCOCC2)c1,NF-kB SEAP reporter activity,RAW-Dual [2]; [7],1.04
same,NF-kB SEAP reporter activity,RAW-Dual [2]; [8],2.17
CNC(=O)C(Cc1c[nH]c2ccccc12)NC(=O)C(CC(=O)NO)CC(C)C (stereo not given),NF-kB SEAP reporter activity,RAW-Dual [2]; [7],1.04
same,NF-kB SEAP reporter activity,RAW-Dual [2]; [8],1.23
CNC(=O)C(Cc1c[nH]c2ccccc12)NC(=O)C(CC(=O)NO)CC(C)C (stereo not given) (library stock concentration (final ~1000-fold dilution): 10 mM),NF-kB SEAP reporter activity,RAW-Dual [1]; agonist: LPS (TLR4) 0.1 ug/mL,0.932
same,NF-kB SEAP reporter activity,RAW-Dual [1]; [4],0.999
same,NF-kB SEAP reporter activity,RAW-Dual [1]; [5],1.03
same,NF-kB SEAP reporter activity,RAW-Dual [1]; [6],1.01
CN1C2CCCC1CC(NC(=O)c1nn(C)c3ccccc13)C2.Cl (stereo not given) (library stock concentration (final ~1000-fold dilution): 10 mM water),NF-kB SEAP reporter activity,RAW-Dual [1]; agonist: LPS (TLR4) 0.1 ug/mL,1.2
same,NF-kB SEAP reporter activity,RAW-Dual [1]; [4],1.06
same,NF-kB SEAP reporter activity,RAW-Dual [1]; [5],1.04
same,NF-kB SEAP reporter activity,RAW-Dual [1]; [6],1.11
CN1C2CCCC1CC(NC(=O)c1nn(C)c3ccccc13)C2.Cl (stereo not given),NF-kB SEAP reporter activity,"RAW-Dual [2]; library stock concentration (final ~1000-fold dilution): 10 mM water, cytotoxicity flag (confluency mask): not cytotoxic, agonist: Imiquimod (TLR7) […]",0.874
same,NF-kB SEAP reporter activity,"RAW-Dual [2]; library stock concentration (final ~1000-fold dilution): 10 mM water, cytotoxicity flag (confluency mask): not cytotoxic, agonist: MPLA (TLR4) […]",1
CC1(C)CCC2(NC(=O)C(C)(F)F)CCC3(C)C(C(=O)C=C4C5(C)C=C(C#N)C(=O)C(C)(C)C5CCC43C)C2C1 (stereo not given),NF-kB SEAP reporter activity,RAW-Dual [2]; [9],0.14 ± 0.006
same,NF-kB SEAP reporter activity,RAW-Dual [2]; [10],0.254 ± 0.0072
CC1(C)CCC2(NC(=O)C(C)(F)F)CCC3(C)C(C(=O)C=C4C5(C)C=C(C#N)C(=O)C(C)(C)C5CCC43C)C2C1 (stereo not given) (library stock concentration (final ~1000-fold dilution): 10 mM),NF-kB SEAP reporter activity,RAW-Dual [3]; agonist: LPS (TLR4) 0.1 ug/mL,0.358 ± 0.053
same,NF-kB SEAP reporter activity,RAW-Dual [3]; [4],0.173 ± 0.0087
same,NF-kB SEAP reporter activity,RAW-Dual [3]; [5],0.0759 ± 0.018
same,NF-kB SEAP reporter activity,RAW-Dual [3]; [6],0.163 ± 0.0017
C=CC(C)(/C=C/c1ccc(O)cc1)CCC=C(C)C (stereo not given) (library stock concentration (final ~1000-fold dilution): 10 mM),NF-kB SEAP reporter activity,RAW-Dual [1]; agonist: LPS (TLR4) 0.1 ug/mL,0.878
same,NF-kB SEAP reporter activity,RAW-Dual [1]; [4],1.02
same,NF-kB SEAP reporter activity,RAW-Dual [1]; [5],0.934
same,NF-kB SEAP reporter activity,RAW-Dual [1]; [6],1.16
C=CC(C)(/C=C/c1ccc(O)cc1)CCC=C(C)C (stereo not given),NF-kB SEAP reporter activity,RAW-Dual [2]; [7],1.1
same,NF-kB SEAP reporter activity,RAW-Dual [2]; [8],1.12
C=CCNC1=C2CC(C)CC(OC)C(O)C(C)/C=C(\C)C(OC(N)=O)C(OC)/C=C\C=C(/C)C(=O)NC(=CC1=O)C2=O (stereo not given),NF-kB SEAP reporter activity,RAW-Dual [2]; [9],0.313
same,NF-kB SEAP reporter activity,RAW-Dual [2]; [10],0.516
C=CCNC1=C2CC(C)CC(OC)C(O)C(C)/C=C(\C)C(OC(N)=O)C(OC)/C=C\C=C(/C)C(=O)NC(=CC1=O)C2=O (stereo not given) (library stock concentration (final ~1000-fold dilution): 10 mM),NF-kB SEAP reporter activity,RAW-Dual [3]; agonist: LPS (TLR4) 0.1 ug/mL,0.289
same,NF-kB SEAP reporter activity,RAW-Dual [3]; [4],0.221
same,NF-kB SEAP reporter activity,RAW-Dual [3]; [5],0.0862
same,NF-kB SEAP reporter activity,RAW-Dual [3]; [6],0.182
CN(C)CCCn1cc(C2=C(c3c[nH]c4ccccc34)C(=O)NC2=O)c2ccccc21,NF-kB SEAP reporter activity,RAW-Dual [2]; [9],1.13
same,NF-kB SEAP reporter activity,RAW-Dual [2]; [10],1.59
CN(C)CCCn1cc(C2=C(c3c[nH]c4ccccc34)C(=O)NC2=O)c2ccccc21 (library stock concentration (final ~1000-fold dilution): 10 mM),NF-kB SEAP reporter activity,RAW-Dual [3]; agonist: LPS (TLR4) 0.1 ug/mL,0.346
same,NF-kB SEAP reporter activity,RAW-Dual [3]; [4],0.491
same,NF-kB SEAP reporter activity,RAW-Dual [3]; [5],0.833
same,NF-kB SEAP reporter activity,RAW-Dual [3]; [6],0.564
CN1CCN(c2nc(C3=C(c4c[nH]c5ccccc45)C(=O)NC3=O)c3ccccc3n2)CC1,NF-kB SEAP reporter activity,RAW-Dual [2]; [9],2.99
same,NF-kB SEAP reporter activity,RAW-Dual [2]; [10],2.19
COc1ccc2c(c1)c(C1=C(c3c[nH]c4ccccc34)C(=O)NC1=O)cn2CCCN(C)C (library stock concentration (final ~1000-fold dilution): 10 mM),NF-kB SEAP reporter activity,RAW-Dual [3]; agonist: LPS (TLR4) 0.1 ug/mL,1.23
same,NF-kB SEAP reporter activity,RAW-Dual [3]; [4],0.346
same,NF-kB SEAP reporter activity,RAW-Dual [3]; [5],1.25
same,NF-kB SEAP reporter activity,RAW-Dual [3]; [6],1.82
COc1ccc2c(c1)c(C1=C(c3c[nH]c4ccccc34)C(=O)NC1=O)cn2CCCN(C)C,NF-kB SEAP reporter activity,RAW-Dual [2]; [9],2.44
same,NF-kB SEAP reporter activity,RAW-Dual [2]; [10],1.71
CN1CCN(c2nc(C3=C(c4c[nH]c5ccccc45)C(=O)NC3=O)c3ccccc3n2)CC1 (library stock concentration (final ~1000-fold dilution): 10 mM),NF-kB SEAP reporter activity,RAW-Dual [3]; agonist: LPS (TLR4) 0.1 ug/mL,2.03
same,NF-kB SEAP reporter activity,RAW-Dual [3]; [4],1.29
same,NF-kB SEAP reporter activity,RAW-Dual [3]; [5],1.84
same,NF-kB SEAP reporter activity,RAW-Dual [3]; [6],3.14
Cc1ncc(NC(=O)c2cccc(C(F)(F)F)c2)cc1-c1cnc(OC2CCOCC2)c(N2CCOCC2)c1 (library stock concentration (final ~1000-fold dilution): 10 mM),NF-kB SEAP reporter activity,RAW-Dual [1]; agonist: LPS (TLR4) 0.1 ug/mL,1.31
same,NF-kB SEAP reporter activity,RAW-Dual [1]; [4],0.938
same,NF-kB SEAP reporter activity,RAW-Dual [1]; [5],0.495
same,NF-kB SEAP reporter activity,RAW-Dual [1]; [6],0.711
Cc1ncc(NC(=O)c2cccc(C(F)(F)F)c2)cc1-c1cnc(OC2CCOCC2)c(N2CCOCC2)c1,NF-kB SEAP reporter activity,RAW-Dual [2]; [7],0.898
same,NF-kB SEAP reporter activity,RAW-Dual [2]; [8],1.04
